Data: PubChem BioAssay AID463213 (Sanford-Burnham Center for Chemical Genomics, 2010)
Out of some 7,400 compounds screened, about 4,100 (55%) were called active. The set was probably picked from earlier hits. Only a sample is shown. Unmarked numbers belong to inactive results.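 Rule for the calls: active = inhibition of yeast growth at or above a set limit in either of two repeat tests at 20 µM; inactive = the rest.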

Test: tim10-1 ts yeast growth inhibition, retested – single concentration, luminescence, S. cerevisiae, confirmation (AID 463213);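 note: tim10-1 mutant grown at permissive 25 °C to find synthetic lethal compounds; 0% = DMSO yeast wells and 100% = medium wells without yeast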
Settings: S. cerevisiae tim10-1 ts strain growth, BacTiter-Glo, 24 h; at 20 µM; stronger effect = higher value

Compound	inhibition
CSc1ccc(S(=O)(=O)NC2CCCCC2)cc1	22.4%
CC(=O)Nc1ccc(/C=C/C(=O)c2ccccc2)cc1	36.3% (active)
COc1ccc(OC)c2sc(NC(=O)C3COc4ccccc4O3)nc12 (configuration not stated)	23.6%
COc1cccc(Cn2cnc3c([N+](=O)[O-])c(C)c(C)cc32)c1	25.6%
O=C(/C=C/c1ccc(Cl)cc1Cl)NCc1ccco1	34.4% (active)
CCSC1=C(C#N)C(=O)n2c1cc1c2CCCC1	52.3% (active)
CCCN(CC1COc2ccccc2O1)C(=S)Nc1ccc(C)cc1 (configuration not stated)	36.7% (active)
CN(c1ccccc1)S(=O)(=O)c1ccc(NC(=O)COc2ccccc2)cc1	34.2% (active)
COc1ccc(Cn2c(-c3ccc(Cl)cc3)c[n+]3ccccc23)cc1	32.9% (active)
S=c1[nH]nc(-c2cccnc2)n1/N=C/C(Cl)=C\c1ccccc1	33.9% (active)
Nc1nc(-c2ccccc2)cc(-c2ccccc2)n1	10%
CCOC(=O)C1=C(C)N=c2s/c(=C\C(=O)OC)c(=O)n2C1c1ccc(OC)cc1 (configuration not stated)	24.7%
C=CCCC(=O)Nc1nc(C)c(-c2csc(Nc3ccc(Cl)cc3)n2)s1	19.9%
Cc1cccc(/C(N)=N/OC(=O)c2ccccc2Cl)c1	50.9% (active)
O=C(/C=C/c1ccc(Cl)c([N+](=O)[O-])c1)c1ccc(O)cc1	48.3% (active)
O=C(NC1CCCCC1)c1ccc(-c2ccc(Cl)cc2)o1	39% (active)
COc1ccccc1CSc1ncc(-c2ccc([N+](=O)[O-])cc2)[nH]1	27.1%
Oc1c(Cl)cc(Cl)c(Cl)c1Cc1c(O)c(Cl)cc(Cl)c1Cl	88.7% (active)
Cc1cccc(C2c3[nH]c4ccccc4c3CCN2C(=O)c2cc(-c3cccn3C)n[nH]2)n1 (configuration not stated)	14.3%
Clc1ccc(Nc2nc(-c3cccs3)cs2)nc1	15%
CCOc1ccc(C(c2c(C)[nH][nH]c2=O)c2c(C)[nH][nH]c2=O)cc1OCC	36.1% (active)
COc1ccc(C(=O)OCC(=O)c2cc(C)n(CC3CCCO3)c2C)cc1[N+](=O)[O-] (configuration not stated)	6%

Compound	inhibition
CC(NC(=S)Nc1ccccc1)C1COc2ccccc2O1 (configuration not stated)	37.4% (active)
CN(C)N1C(N)=C(C#N)C(c2ccc(Br)cc2)C2=C1CCCC2=O (configuration not stated)	8.4%
C#CCN1C(=O)C(O)(CC(=O)c2cc(OC)ccc2OC)c2ccccc21 (configuration not stated)	30.6%
Cc1ccc(C)c(N2CCN(C(=O)CCCCn3c(=O)[nH]c4ccccc4c3=O)CC2)c1	17.4%
COc1ccc(-c2cc(C3CCN(c4ncccc4[N+](=O)[O-])CC3)[nH]n2)cc1	30.2%
CN1CCN(c2ccccc2NC(=O)COc2ccc(C3CCCCC3)cc2)CC1	12.4%
COCCNC(=O)/C(C#N)=C/c1cccc(OCc2ccccc2)c1	70.2% (active)
CC1=C/C(=N\OS(=O)(=O)c2ccccc2)C=CC1=O	60.8% (active)
O=C(Nc1ccccc1Cl)/C(Cl)=C(\Cl)S(=O)c1ccccc1 (configuration not stated)	55% (active)
O=C(CN1CCN(c2ccc(F)cc2)CC1)Nc1cccc(C(F)(F)F)c1	23.8%
CCCc1nc2c(c(=O)c3ccccc3n2C)c(=O)n1C1CCCCCC1	28.5%
O=[N+]([O-])c1c(NCCO)cc(Sc2nc3ccccc3s2)c2nonc12	19% (active)
FC(F)(F)c1cccc(NC(=S)Nc2cccc(Cl)c2)c1	21.2%
COc1ccc(C)cc1Nc1nc(C)nc2c1oc1ccccc12	25.5%
O=C(NC(Nc1nc2ccc([N+](=O)[O-])cc2s1)(C(F)(F)F)C(F)(F)F)c1ccccc1	86.6% (active)
O=C1c2cccc3c([N+](=O)[O-])ccc(c23)C(=O)N1CC1CCCO1 (configuration not stated)	46.5% (active)
Cc1ccc(N2C(=O)C(Cc3ccccc3)NC2=S)cc1 (configuration not stated)	16.7%
O=C(/C=C/c1ccc(Cl)c([N+](=O)[O-])c1)c1cccnc1	62% (active)
COc1ccc(/C=N/Nc2ncnc3sc4c(c23)CCCC4)cc1O	17.2%
O=C1[C@@H](c2ccccc2)[C@@H](c2ccccc2)N1c1cccnc1	66.5% (active)
N/C(Cc1ccc([N+](=O)[O-])cc1)=N\OC(=O)C1CCCCC1	79.8% (active)
CC(c1ccco1)N(C(=O)Nc1ccccc1)C1CCCCC1 (configuration not stated)	19.4%

Compound	inhibition
COc1ccc(/C=C/C2=CC(C)(C)NC(=S)N2)c(OC)c1	20.4%
CCc1ccc2oc(-c3ccc(N)cc3)nc2c1	41.8% (active)
Nc1ccccc1Sc1ccc(C(F)(F)F)cc1[N+](=O)[O-]	61.2% (active)
COc1ccc(Nc2nc(N)nc(CSC(=S)N3CCC(C)CC3)n2)cc1	29.9%
CC(C)CCNC(=O)c1ccc2c(Cl)c3c(nc2c1)CCC3	35% (active)
CNC(C)C#Cc1ccc2sc3cc(OC)c(OC)cc3c(=O)c2c1 (configuration not stated)	31.8% (active)
Cc1ccc(C(=O)CCC(=O)N(C)CC(=O)Nc2c(Cl)cccc2Cl)cc1	-3%
CCC(C)(C)n1nnnc1CN1CCN(c2nc3ccc(C)cc3cc2C#N)CC1	35.2% (active)
C/C(=N/NC(=O)c1cc(Cl)ccc1O)C12CC3CC(CC(C3)C1)C2	34.1% (active)
O=C(CCc1ccccc1)Nc1ncc([N+](=O)[O-])s1	25%
CSC(=S)N/N=C/c1c[nH]c2ccccc12	41.7% (active)
CCn1c(COc2c(C)cccc2C)nnc1SCc1nc2ccccc2c(=O)[nH]1	20.1%
Oc1c(CN2CCN(c3ccc(F)cc3)CC2)cc(Cl)c2cccnc12	32% (active)
Clc1ccc(Nc2ccc3ccccc3n2)cc1	50.6% (active)
Cc1nc2sc(C(=O)c3ccccc3)c(N)c2c2c1CCCC2	37.9% (active)
O=C(Nc1ccc(Br)cn1)c1ccc([N+](=O)[O-])o1	59.5% (active)
O=C(Oc1ccc(-c2nc(-c3ccccn3)no2)cc1)c1ccccc1	30.3%
CCOC(=O)C1Sc2[nH]c(=O)sc2C(c2ccc(Cl)cc2)C1C(=O)OCC (configuration not stated)	33.5% (active)
CCC(=O)N1CCc2cc(S(=O)(=O)NC(C(=O)N3CCc4ccccc4C3)C(C)C)ccc21 (configuration not stated)	22.2%
Cc1ccc(NC(=O)CN2CCC3(O)CCCCC3C2c2ccc3c(c2)OCO3)c(C)c1 (configuration not stated)	37.5% (active)
ONC(=Nc1ccc(Cl)cc1)c1ccccc1Cl	31.5% (active)
CC(=O)/C(=N\Nc1ccc(Cl)cc1Cl)Sc1cccc2cccnc12	43% (active)

Compound	inhibition
CCOC(=O)c1ccc(N2C(=O)CC(N3CCC(C(=O)OCC)CC3)C2=O)cc1 (configuration not stated)	47.8% (active)
O=C(/C=C/Sc1ncn[nH]1)c1ccc(Cl)cc1	69.7% (active)
Cc1ccc(-c2csc(-c3c[nH]c4ccccc34)n2)cc1	50.9% (active)
COC(=O)c1cc(S(=O)(=O)N2CCN(c3cc(C)ccc3C)CC2)c[nH]1	17.7%
Cc1ccc(-c2cn3cc(C)ccc3n2)cc1	43.9% (active)
CSC1=N/C(=C\C=C\c2cccs2)C(=O)S1	51.9% (active)
O=c1c(Cl)c(NCc2ccc(F)cc2Cl)cnn1C12CC3CC(CC(C3)C1)C2	44.2% (active)
CS(=O)(=O)c1sc2nc(-c3ccccc3)cc(-c3ccccc3)c2c1N	33.8% (active)
CSc1nnc(NC(=O)c2nc(S(=O)(=O)Cc3ccc(C)cc3)ncc2Cl)s1	-0.5%
CCOC(=O)CSc1nc2c(c(=O)n(Cc3ccccc3Cl)c(=O)n2C)n1C	31.1%
O=[N+]([O-])c1ccc(C=Nc2ccc(Cl)cc2Cl)s1	69.8% (active)
Cn1c(C(=O)OC(C(=O)NC2CCCCC2)c2ccccn2)cc2sccc21 (configuration not stated)	17.9%
Cc1cc(Nc2ccccc2)n(C(=O)c2ccc(N)cc2)n1	39.9% (active)
CC(C)c1nccn1S(=O)(=O)c1cc([N+](=O)[O-])ccc1Cl	28.7%
O=C1/C(=C\c2ccccc2Cl)SC(=S)N1CCC(=O)N1CCCc2ccccc21	27.6%
CCc1nc(C)cn1S(=O)(=O)c1cc([N+](=O)[O-])ccc1Cl	47.8% (active)
Cc1ccc(C(=O)COc2cccc(NC(=O)c3ccco3)c2)cc1	5.8%
O=c1c(-c2ccc3c(c2)OCCO3)c(C(F)(F)F)oc2cc(O)cc(O)c12	22.5%
CN(C)CCN(C(=O)C1=COCCO1)c1nc2ccc(Cl)cc2s1	69% (active)
COc1ccc2nc(N3CCN(C(=O)c4ccc([N+](=O)[O-])o4)CC3)sc2c1	-0.8%
Cc1cc(C)c(S(=O)(=O)c2ccccc2)c(OC(=O)c2c(F)cccc2Cl)n1	41.5% (active)
CN(C)C(=O)c1ccc2c(c1)C1C3CCC(C3)C1C(c1ccccc1)N2 (configuration not stated)	25.9%

Compound	inhibition
Fc1ccc(/C=N/Nc2nc(-c3cccnc3)nc3ccccc23)cc1	33.9% (active)
Nc1cc(OC(=O)c2ccccc2Br)nn1S(=O)(=O)c1ccccc1	33.8% (active)
CCn1c(/C=C/c2ccc([N+](=O)[O-])o2)nc2ccccc2c1=O	45.9% (active)
N/C(=N\OC(=O)Cc1ccccc1[N+](=O)[O-])c1ccc(Br)cc1	55.3% (active)
O=C(N/N=C\c1cccc(Br)c1)c1ccccc1-n1cccc1	51.5% (active)
N/C(=N\OC(=O)CC1CCCCC1)c1ccccc1	47.9% (active)
COc1ccc(/C(N)=N/OC(=O)CCCc2ccccc2)cc1	48.1% (active)
CCOC(=O)c1c(N)nn(C(=O)c2ccccc2)c1-c1ccccc1	16.3%
N#Cc1ccc(CSc2nnc(-c3ccccn3)n2-c2ccc(Cl)cc2)cc1	30.9%
CCn1nccc1C(=O)Nc1ccc(Cl)c(Cl)c1	37.8% (active)
Cc1cc(N=Nc2ccc3ccccc3c2)ccc1O	36.4% (active)
Cc1nc(-c2ccccc2)cn2c1nc1ccccc12	36% (active)
CCOc1cc(-c2conc2N)cc(OCC)c1OCC	20.5%
O=[N+]([O-])c1ccc2c(c1)Nc1nc3ccccc3nc1N2	70.2% (active)
COc1ccc2nc(/N=C(\N)NC(=O)Nc3ccccc3)nc(C)c2c1	51% (active)
COc1cc(C(=O)Nc2nccs2)cc(OC)c1OC	29%
c1ccc(-c2nc(NCc3ccco3)c3ccccc3n2)cc1	42% (active)
C=CCNC(=S)N1CCN(CCN=Cc2c(C)[nH]n(-c3ccc([N+](=O)[O-])cc3)c2=O)CC1	27.4%
CC(C)Cn1c(N)c(C(=O)NCc2cccs2)c2nc3ccccc3nc21	22.4%
